Measurements published in PubChem BioAssay AID463173 (ICCB-Longwood Screening Facility, Harvard Medical School, 2010).
The campaign covered roughly 52,000 compounds. About 4,300 (8.3%) were called active. Shown is part of a subset that was picked to be rich in actives. A number with no mark means an inactive call. Rule as the data show it: active = survival mostly below about 52% (no sharp cut-off); inactive = mostly above about 56%.

What follows are compounds tested on DeltatarO mutant (assay: S. aureus survival, RN4220 and DeltatarO strains – OD600, teichoic acid synthesis inhibitors, primary screen (AID 463173)). Conditions: S. aureus RN4220 wild type/DeltatarO growth, OD600, 18 h, stronger effect = lower value, screened at 18.75 µg/mL (by protocol).

Compound | survival
COc1cccc(CNC(=O)CSc2c3c(nc4ccc(Cl)cc24)CCCC3)c1OC | 62%
O=c1oc2ccc3ccccc3c2cc1-c1nnc(Nc2ccc(F)cc2)s1 | 78%
CC(=O)Nc1ccc(S(=O)(=O)NCCc2csc3nc(-c4ccc(Cl)cc4)nn23)cc1 | 70%
Cc1nc2sc(C(N)=O)c(N)c2c(-c2ccc(Br)cc2)c1C(=O)Nc1ccc(Cl)cc1 | 10% (active)
CC1CC(C)CN(C(=O)Cn2cnc3c2c(=O)n(C)c(=O)n3C)C1 (stereo not drawn) | 107%
Cc1cccc(-c2nc3c4ccccc4nc(N4CCN(c5ccc(F)cc5)CC4)n3n2)c1 | 65%
CC(C)OCCCN1C(=O)c2[nH]nc(-c3ccccc3O)c2C1c1cccc(OCc2ccccc2)c1 (stereo not drawn) | 49%
CCc1ccc(-n2c(=O)c3c(C)c(C(=O)N(C)C)sc3n(Cc3cccc(C)c3)c2=O)cc1 | 99%
COc1ccc2cc(CNc3ccc(C)cc3)c(=O)n(CC(=O)Nc3ccc(C)cc3Cl)c2c1 | 102%
CCN(C(=O)Cn1ncc2c(=O)oc3ccccc3c21)c1ccccc1F | 118%
CCN(C(=O)Cc1ccccc1OC)c1nnc(-c2ccncc2)s1 | 70%
Cc1nn(-c2ccc(N3CCCC3)nn2)c(C)c1CCC(=O)NCc1ccccc1F | 82%
COC(=O)c1ccccc1NC(=O)c1ccc2c(c1)CCN2S(=O)(=O)c1ccc(Cl)cc1 | 69%
O=C(CCCSc1nc(-c2ccco2)cc(C(F)(F)F)n1)Nn1cnnc1 | 72%
COc1ccc(NC(=O)c2nc(SCc3ccc(F)cc3)ncc2Cl)cc1 | 69%
COc1ccc(NC(=O)C(=O)NCC(c2cccnc2)N2CCc3ccccc32)cc1OC (stereo not drawn) | 61%
CCN1CCN(c2c(S(=O)(=O)c3ccccc3)cnc3ccc(Cl)cc23)CC1 | 124%
O=C(CN1C(=O)COc2ccc(S(=O)(=O)N3CCCC3)cc21)N1CCN(c2cccc(C(F)(F)F)c2)CC1 | 79%
CN1C(=O)Cc2cc(S(=O)(=O)N3CCN(c4ccccc4F)CC3)ccc21 | 107%
CN(C)S(=O)(=O)c1ccc(S(=O)(=O)N2CCN(C=O)CC2)cc1 | 105%
Cc1ccc(NC(=O)C(Cc2c[nH]c3ccccc23)NC(=O)OC(C)(C)C)c(C)c1 (stereo not drawn) | 27% (active)
CC1N=C2c3ccccc3N=C(SCC(=O)NCCc3ccc(Cl)cc3)N2C1=O (stereo not drawn) | 80%
Cc1ccc(CS(=O)(=O)c2ncc(Cl)c(C(=O)Nc3nc4ccc(F)cc4s3)n2)cc1 | 9% (active)
O=C(Nc1cc(-c2nc3cc(Cl)ccc3o2)ccc1Cl)c1cc2ccccc2o1 | 82%

Compound | survival
CN(C)c1ccc(CNC(=O)C2CCN(c3nc4ccccc4[nH]3)CC2)cc1 | 63%
CCOc1ccc2c(c1)c(=O)c(C(=O)c1ccccc1)cn2Cc1ccccc1F | 83%
CN(C)c1ccc(CNC(=O)c2ccc3nc(CCc4ccccc4)oc3c2)cc1 | 93%
O=C(CSc1ncc2c(n1)-c1ccccc1N(Cc1ccc(F)cc1)S2(=O)=O)NCCc1ccccc1 | 94%
COc1ccc(-c2cc(C(=O)Oc3ccc(Cl)cc3)c3ccccc3n2)cc1 | 49% (active)
COc1ccc(Cl)cc1C(=O)Nc1ccc2oc(-c3ccc(C(C)(C)C)cc3)nc2c1 | 82%
CC(=NCCCn1ccnc1)c1c(C(F)(F)F)[nH]n(-c2nc3ccccc3s2)c1=O | 120%
Cc1c(Cl)cccc1NS(=O)(=O)c1ccc2[nH]cc(C(=O)NC3CCCC3)c(=O)c2c1 | 7% (active)
Cc1cc(C)cc(OCC(=O)NCC2(N3CCOCC3)CCCCC2)c1 | 91%
Cc1ccc(S(=O)(=O)NCCSc2nnnn2-c2ccccc2)cc1 | 71%
CCOc1ccc(S(=O)(=O)Nc2nc3ccccc3nc2Nc2ccc(OC)cc2)cc1 | 68%
CCOC(=O)C1=C(c2ccccc2)OC(N)=C(C#N)C1c1ccncc1 (stereo not drawn) | 87%
O=C(Nc1ccc2oc(-c3cccc4c(Br)cccc34)nc2c1)c1ccc(Br)cc1 | 71%
O=C1c2oc3ccccc3c(=O)c2C(c2cccc(O)c2)N1Cc1ccc(F)cc1 (stereo not drawn) | 77%
Cc1ccc(C(=O)CCCn2nnc(-c3ccncc3)n2)cc1C | 100%
COc1ccccc1NC(=O)N(Cc1cc2c(C)ccc(C)c2[nH]c1=O)CC1CCCO1 (stereo not drawn) | 94%
O=S(=O)(c1ccc2nc(N3CCN(c4ccccc4)CC3)ccc2c1)N1CCCCC1 | 6% (active)
CC(C)(C)c1ccc(S(=O)(=O)N2CCC(c3ccncc3)CC2)cc1 | 109%
Cc1ccc(-c2noc(-c3cccnc3NCc3ccco3)n2)cc1 | 65%
Cc1ccc(C(=O)CSc2nc3cc(C(=O)NC4CCCC4)ccc3c(=O)n2CC2CCCO2)c(C)c1 (stereo not drawn) | 91%
COc1ccc(OCc2nc(-c3ccc(OC)c(OC)c3)no2)cc1 | 61%
Cc1c(CCC(=O)NCCc2ccccc2F)c(=O)oc2cc(O)ccc12 | 61%
CCCCc1ccc(NC(=O)CSc2nc3ccccc3nc2N2CCOCC2)cc1 | 30% (active)
NC(=O)CSc1nc(-c2ccccc2)nc2c1CCCC2 | 88%

Compound | survival
COc1ccc(S(=O)(=O)N2CCC(C(=O)NC(C)c3ccccc3)CC2)cc1 (stereo not drawn) | 79%
COc1cccc(NC(=O)c2ccc(CNS(=O)(=O)c3ccc4c(c3)C(C)(C)C(=O)N4C)cc2)c1 | 51%
Cc1cccc(OCC(=O)Nc2ccc(NC(=O)c3ccco3)cc2)c1 | 83%
O=C(O)c1ccc(N2C(=O)c3[nH]nc(-c4ccccc4)c3C2c2cccc(F)c2)cc1 (stereo not drawn) | 92%
COc1cccc(-n2c(SCC(=O)N3CCCCC3)nc3c([nH]c4ccccc43)c2=O)c1 | 20% (active)
Cc1cccc(-n2c(SCc3nc(-c4ccccc4C)no3)nnc2-c2ccccc2)c1 | 74%
Cc1nn2c(=O)cc(COc3ccc(/C=C(\C#N)C(=O)Nc4ccccc4)cc3Cl)nc2s1 | 49% (active)
Cc1cc(OC(=O)c2cc(-c3ccc4c(c3)OCCO4)on2)ccc1Cl | -1% (active)
Cc1cccc(C2C=C(c3ccc(C)c(C)c3)Nc3nnnn32)c1 (stereo not drawn) | 6% (active)
CCOC(=O)c1ccc(Nc2nc3ccccc3nc2NS(=O)(=O)c2ccc(Cl)cc2)cc1 | 37% (active)
Cc1ccc(Cn2c(=O)n(Cc3ccccc3Cl)c(=O)c3cccnc32)cc1 | 69%
COc1ccc2c(Sc3ccccc3)c(C(=O)NCc3cc(Br)ccc3OC)[nH]c2c1 | 95%
COc1cc(OC)c(NC(=O)C(C)n2c(=O)cc(-c3ccccc3)c3c(C)nn(C)c32)cc1Cl (stereo not drawn) | 83%
Cc1ccc(CNC(=O)C2CCCN(Cc3nc(-c4cccc(C)c4)oc3C)C2)cc1 (stereo not drawn) | 41%
Cc1ccccc1CNC(=O)Cn1c(=O)c2cccn2c2cccnc21 | 76%
CS(=O)(=O)N1CCN(S(=O)(=O)c2ccccc2)CC1 | 104%
Cc1nc2cc(C(=O)NCCC3=CCCCC3)ccc2n1-c1ccc(Br)cc1 | 60%
CCOC(=O)c1cnc2ccc(OC)cc2c1NCCc1ccc(OC)c(OC)c1 | 65%
CCOc1ccccc1NC(=O)c1c(C)cc(C)nc1SCC(=O)c1cccc(OC)c1 | 40% (active)
CC1CCCCN1C(=O)Cn1ncc2c3ccccc3n(Cc3ccccc3F)c2c1=O (stereo not drawn) | 32% (active)
Cc1ccc(CNC(=O)CCCc2nnc3n(CC(C)C)c(=O)c4sccc4n23)cc1 | 101%
Cn1c2ccccc2c2c(C(=O)N3CCN(c4cccc(C(F)(F)F)c4)CC3)cn(C3CCCCC3)c(=O)c21 | 88%
COc1ccc(-c2cc(C(F)(F)F)nc(SCC(=O)N(C)Cc3ccccc3)n2)cc1 | 44%
Cc1ccc2c(CN3CCN(C(=O)c4ccc(Br)cc4)CC3)cc(=O)oc2c1 | 51%

Compound | survival
CCOC(=O)c1c(C)[nH]c(C)c1S(=O)(=O)N1CCC(C(=O)NCc2ccc(F)cc2)CC1 | 6% (active)
COc1ccc(N2CCN(C(=O)c3ccc(NC(=O)c4nsc5ccccc45)cc3)CC2)cc1 | 84%
CCCCn1c(=N)n(CCCOc2ccc(F)cc2)c2ccccc21 | 48%
Cc1cc(C)c(S(=O)(=O)NCCc2cc3cc(C)c(C)cc3[nH]c2=O)c(C)c1 | 63%
COC(=O)C(C)Sc1ncnc2c1c(-c1ccccc1)cn2-c1ccc(F)cc1 (stereo not drawn) | 76%
Cc1c(Cl)cccc1-n1c(CCC(=O)O)ccc1-c1cccs1 | 35% (active)
CCCNC(=O)c1ccc2c(c1)nc1n2CCCCC1 | 94%
CC(C)CCOc1ccc(C(=O)Nc2sc3c(c2C#N)CCCCC3)cc1 | 127%
COc1ccccc1CCNC(=O)c1ccc2c(c1)c(C)c(C)n2C | 95%
COc1ccc(N(C)C(C)=O)cc1 | 91%
O=C(Nc1nnc(S(=O)(=O)N2CCCCCC2)s1)c1ccc(Cl)cc1 | 62%
O=C(NCc1cccs1)c1ccc2c(c1)sc1nc(-c3ccccc3)cn12 | 82%
COc1ccc(CCNC(=O)CCCn2c(=O)c3ccccc3n(CC(=O)Nc3cc(Cl)ccc3C)c2=O)cc1OC | 69%
O=C(O)CCc1ccc(-c2ccccc2)n1-c1ccc(C(=O)O)cc1 | 131%
Cc1cc2oc(C(=O)Nc3sc4c(c3C(=O)NCC3CCCO3)CCC4)cc(=O)c2cc1C (stereo not drawn) | 36% (active)
Cc1ccc2oc(-c3ccc(C)c(NC(=O)/C=C/c4ccc(Cl)cc4)c3)nc2c1 | 90%
O=C(CC1N=C2c3ccccc3N=C(SCc3ccc(Cl)cc3)N2C1=O)NCc1cccs1 (stereo not drawn) | 75%
CCOC(=O)Cn1c(=O)n(CC2CCCO2)c2nc(-c3ccc(C(C)C)cc3)nc(C(N)=O)c21 (stereo not drawn) | 6% (active)
CCn1c2ccccc2c2cc(NC(=O)COc3ccc(C)cc3C)ccc21 | -5% (active)
COc1ccc(OC)c(CCNC(=O)c2ccc3[nH]c(C)c(C)c3c2)c1 | 107%
COC(=O)c1ccccc1NC(=O)c1cc(=O)c2ccc(C)c(C)c2o1 | 72%
